# Results reported in PubChem BioAssay AID651699 (Sanford-Burnham Center for Chemical Genomics, 2012).
# The whole screen tested about 360,000 compounds, of which about 2,100 (0.58%) were called active. The sample holds actives, similar compounds and a random draw of the others, so the mix is not that of the screen. A number with no mark means an inactive call. Cut-off read from the data, not from the text of the source: active = inhibition above about 36%; inactive = the rest.
# Target: NEDD8-conjugating enzyme Ubc12 (Homo sapiens) + NEDD8-activating enzyme E1 regulatory subunit (Homo sapiens) (UniProt P61081+Q13564)
# Experiment: inhibitors of cullin neddylation, primary screen, biochemical, TR-FRET, uHTS, NAE and Ubc12 (AID 651699)
# Conditions: at 25 µM, stronger effect = higher value
# NEDD8-conjugating enzyme Ubc12 (Homo sapiens) + NEDD8-activating enzyme E1 regulatory subunit (Homo sapiens), sequence (P61081 whole entry, looked up): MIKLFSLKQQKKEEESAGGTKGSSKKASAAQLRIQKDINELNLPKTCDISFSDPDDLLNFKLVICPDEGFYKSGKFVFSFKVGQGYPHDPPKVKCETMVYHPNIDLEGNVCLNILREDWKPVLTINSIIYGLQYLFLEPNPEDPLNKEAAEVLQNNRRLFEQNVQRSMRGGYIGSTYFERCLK
# NEDD8-conjugating enzyme Ubc12 (Homo sapiens) + NEDD8-activating enzyme E1 regulatory subunit (Homo sapiens), sequence (Q13564 whole entry, looked up): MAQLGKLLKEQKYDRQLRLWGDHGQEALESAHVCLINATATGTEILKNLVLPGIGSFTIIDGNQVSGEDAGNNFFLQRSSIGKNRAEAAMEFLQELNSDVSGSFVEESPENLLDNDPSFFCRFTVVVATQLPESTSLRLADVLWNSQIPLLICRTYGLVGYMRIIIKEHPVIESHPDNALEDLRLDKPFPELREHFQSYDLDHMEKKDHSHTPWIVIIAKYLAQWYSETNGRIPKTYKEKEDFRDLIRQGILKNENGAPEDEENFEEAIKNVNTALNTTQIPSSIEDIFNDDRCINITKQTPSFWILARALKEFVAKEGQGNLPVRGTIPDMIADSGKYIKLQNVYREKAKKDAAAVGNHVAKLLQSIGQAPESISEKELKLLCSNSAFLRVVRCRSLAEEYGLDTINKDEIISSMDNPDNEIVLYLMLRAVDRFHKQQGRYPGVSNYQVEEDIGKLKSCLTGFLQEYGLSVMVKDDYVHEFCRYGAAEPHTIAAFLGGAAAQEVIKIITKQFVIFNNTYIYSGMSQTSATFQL
row,Structure (SMILES),inhibition
1,CC(C)NC(=S)Nc1cccc2cnccc12,0.89%
2,O=C(O)c1ccc2c(=O)n3c(nc2c1)/C(=C/c1ccc(OC(F)F)cc1OC(F)F)CC3,41% (active)
3,O=C1c2ccccc2S(=O)(=O)c2cc(N3CCN(c4ccccn4)CC3)ccc21,-31.5%
4,CC1(C)CC(=O)C2=C(C1)Nc1cc(C(=O)c3ccccc3)ccc1NC2c1ccccn1 (configuration not stated),24.5%
5,CC1CCN(C(=O)CN(c2ccc(Oc3ccccc3)cc2)S(C)(=O)=O)CC1,0.77%
6,O=C(O)C(F)(F)C(NCc1ccccc1)c1ccccc1 (configuration not stated),-2.55%
7,OC(COCc1ccco1)CN1CCN(c2ccccc2)CC1 (configuration not stated),-1.36%
8,COC(=O)c1ccc2nc(-c3ccc(F)cc3)c(Cc3ccc(C)cc3)n2c1,36.3%
9,O=C(CCN1C(=O)C2C3CCC(C3)C2C1=O)Nc1ccc(Cl)cc1Cl (configuration not stated),5.46%
10,NC(=O)Cn1cc(/C=N\NS(=O)(=O)c2ccccc2)c2ccccc21,-17.8%
11,C=CCNC(=O)c1ccc2c3n(nc2c1)-c1ccc(C)cc1CO3,49.5% (active)
12,CCN(CC(=O)Nc1c(F)cccc1F)C(=O)c1ccc(-c2ccc(C(C)=O)cc2)o1,71.9% (active)
13,Cc1cc2cc(CN(Cc3cccs3)Cc3nnnn3CC3CCCO3)c(=O)[nH]c2cc1C (configuration not stated),4.8%
14,CS(=O)(=O)Nc1ccc(C2=NN(S(C)(=O)=O)C(c3cccs3)C2)cc1 (configuration not stated),51.1% (active)
15,CCOc1ccc(NC(=O)C2CCCN(C(=O)Nc3ccccc3)C2)cc1 (configuration not stated),-6.95%
16,CCOC(=O)c1cnc(SCC(=O)Nc2cccc(OC)c2)nc1N,-0.72%
17,COCCNC(=O)CN(Cc1ccco1)C(=O)CCC(=O)Nc1nccs1,0.84%
18,Cn1c(=O)c(Sc2ccc(Cl)cc2)c(O)c2ccccc21,-5.74%
19,CCOc1ccc2nc(NCCNC(=O)C(C)(C)C)c(C)cc2c1,42.5% (active)
20,CCOCCCNC(=O)C(NC(=O)CNC(=O)c1ccccc1)c1ccc(C)cc1 (configuration not stated),2.03%
21,Cc1cc(=O)[nH]c(SCc2ccc(Cl)cc2)n1,-1.58%
22,CCOc1ccc(/C=N/NC(=O)C(C)Sc2ccccn2)cc1OCC (configuration not stated),-5.74%
23,Cc1cccc(N)c1SC1CCCCC1O (configuration not stated),6.45%
24,COc1cc(F)c(C2=CC(=O)CC(C)(C)C2)cc1F,-23.8%

row,Structure (SMILES),inhibition
1,O=C(Nc1ccc(Cl)cc1)C1Cc2c(-c3ccc4c(c3)OCO4)ccnc2O1 (configuration not stated),25.3%
2,CCO[C@H]1OC(C(=O)NCc2ccccc2)=C[C@@H](c2coc3ccccc3c2=O)[C@@H]1CCCO,-9.63%
3,COc1ccc2c(c1)C(C)=CC(C)(C)N2C(=O)Nc1ccccc1,41.3% (active)
4,COC(=O)C1=CN(c2ccc(F)c(F)c2)C=C(C(=O)OC)C1c1ccc([N+](=O)[O-])cc1,-12.5%
5,COc1ccccc1N1CCN(C(=O)c2ccc(NC3=NC4CS(=O)(=O)CC4S3)cc2)CC1 (configuration not stated),0.72%
6,O=C(CSc1ccc(/C=N/NC(=O)c2cccc(F)c2)o1)Nc1ccccc1,-3.46%
7,CCCCCN(C(=O)NC(=O)Nc1ccccc1C)S(C)(=O)=O,-3.04%
8,CN(C)c1ccc(/C=N/Nc2cc(N3CCOCC3)nc(N3CCOCC3)n2)cc1,53.4% (active)
9,COc1cc(/C(=C/c2ccccc2)c2ccccc2)c2c(c1)oc1ccccc12,49.4% (active)
10,CC1CCCC(NC(=O)CN2CCN(Cc3ccc(Cl)cc3)C2=O)C1C (configuration not stated),5.5%
11,CCN(CC)C(=O)C1=C(C)N(Cc2ccc(C(C)(C)C)cc2)C(=O)C(CC(=O)NCc2cccc3ccccc23)C1 (configuration not stated),-9.92%
12,Cc1ccc(S(=O)(=O)N(Cc2cc3ccccc3[nH]c2=O)CC2CCCO2)cc1 (configuration not stated),11.6%
13,COc1ccc(/C=C/C(=O)OCC(=O)N2CCN(S(=O)(=O)c3ccc(C)cc3C)CC2)cc1OC,24.4%
14,CC(C)c1ccc(/C=C/C(=O)NCCCN2CCOCC2)cc1,6.59%
15,O=C(CN1C(=O)CC(c2ccccc2)=Nc2ccccc21)NC1CCCCC1,-13.9%
16,COc1ccc(N(CC(=O)N/N=C/c2cccc3c2OCCO3)S(=O)(=O)c2ccc(NC(C)=O)cc2)cc1,38.9% (active)
17,CCSC1=NCCN1S(=O)(=O)c1ccc(F)cc1,8.82%
18,COCC(=O)N(C)[C@H]1C[C@H]2c3cc(Oc4ccccc4C)ccc3CCN2C(=O)[C@H]1[C@H](C)O,2.1%
19,COc1ccc2c(c1OC)C(=O)N(c1ncn[nH]1)C2,39.8% (active)
20,CCOc1cc(/C=N/Nc2cc(C)nc3ccc(C)cc23)ccc1O,39.9% (active)
21,C[C@H](O)[C@@H]1C(=O)N2CCc3c([nH]c4ccccc34)[C@@H]2C[C@@H]1N(C)C(=O)Nc1ccc(F)cc1,50.2% (active)
22,Cc1nn2c(=O)cc(COC(=O)c3ccc(NC(=O)C(C)(C)C)cc3)nc2s1,-2.19%
23,O=C(NC(Cc1c[nH]c2ccccc12)C(=O)N/N=C/c1ccc(Br)cc1)c1cccs1 (configuration not stated),-5.72%
24,CC(CCO)Nc1nc2c([nH]1)c(=O)n(C)c(=O)n2C (configuration not stated),10.7%

row,Structure (SMILES),inhibition
1,CN(C)CCN=c1cc(-c2ccccc2)oc2ccc(Cl)cc12,-18.1%
2,O=C(NCc1cccc(C(F)(F)F)c1)c1ccc2sc(COCCO)nc2c1,3.36%
3,Cc1cccc(CC(=O)Nc2c3c(nn2-c2cccc(Cl)c2)CS(=O)C3)c1 (configuration not stated),4.67%
4,COC(=O)c1sc(-c2ccc(C(C)(C)C)cc2)cc1NC(=O)/C=C/C(=O)O,-17%
5,Cc1nc2sc(C(=O)c3ccccc3)c(N)c2c2c1CCCC2,47.1% (active)
6,O=C(Nc1cc(F)ccc1F)c1ccc2c(=O)n3c(nc2c1)CCC3,8.53%
7,COc1cccc(NC(=O)CN(C)C(=O)c2cc(Cl)nc3ccccc23)c1,-0.49%
8,CCOC(=O)c1cc(C)sc1NC(=O)C1CCC1,-7.86%
9,Oc1ccccc1CNc1ncc(Br)cc1Br,-3.76%
10,C=CCn1c(SCc2nnc(-c3ccccc3)o2)nnc1C(O)c1ccccc1 (configuration not stated),5.64%
11,CN(C)c1nc(N)nc(CSc2nnnn2-c2cccc3ccccc23)n1,-6.09%
12,CC(Sc1nc2c([nH]c3ccccc32)c(=O)n1C)c1ccccc1 (configuration not stated),-4.19%
13,CCOC(=O)c1cnn(Cc2ccccc2Cl)c1N,4.25%
14,NC(=O)CN1CCCC1c1ccc2c(c1)OCCO2 (configuration not stated),0.21%
15,CCOc1cc(/C=N/NC(=O)c2ccncc2)cc(Br)c1O,-8.9%
16,Cc1ccc(NC(=O)COc2ccc(/C=N\NC(=O)c3cccnc3)cc2)cc1C,56% (active)
17,Cc1c(Cl)cccc1NC(=O)[C@@]1(CC(=O)O)CC(/C=C/c2ccccc2)=NO1,-0.33%
18,Clc1cccc(Cc2c(-c3cccc(Cl)c3)nc3ccc(Cl)cn23)c1,-36.7%
19,COc1cccc(/C=C/C(=O)OCC(=O)N2CCN(c3ccccc3)CC2)c1,31.1%
20,COc1ccc(S(=O)(=O)N2CCN(C)CC2)c(C)c1,-9.29%
21,Cc1ccc2[nH]c3c(=O)n(CC(=O)NCCc4ccc(Cl)cc4)ncc3c2c1,-2.38%
22,CN(CC(=O)Nc1cccc(F)c1)C(=O)C1CC(=O)N(CCc2ccccc2)C1 (configuration not stated),-1.18%
23,COC(=O)c1cc2c(N)c(C(=O)c3ccc(Cl)cc3)sc2nc1C(OC)OC,12.2%
24,C=CCCC(=O)Nc1nc(C)c(-c2csc(Nc3ccc(Cl)cc3)n2)s1,-8.67%
